Assay [1] is described as follows: Primary qHTS for inhibitors of nuclear receptor binding SET domain protein 2 (NSD2) in an RCH-ACV wild type WT cells (2C) (AID 1645877). Also: nearly all actives have a fitted effect of over 70% in size. Also: potency is read from the fitted curve at half-maximal effect. As to activity change, negative = cell killing: % is scaled to controls: 0 for no effect and ±100 for the full control effect. A general note: qHTS replaces the single test concentration by a dilution series.
The target in assay [2] is Glutathione peroxidase 1 (Homo sapiens) (UniProt P07203). As to the kind of experiment: Primary qHTS Assay for Inhibitors of Recombinant Selenoprotein Glutathione Peroxidase 1 (GPX1) (AID 1845191). Also: nearly all actives have a fitted effect of over 65% in size. As to activity, negative = inhibition: % is scaled to controls: 0 for no effect and ±100 for the full control effect. A digest of the protocol:
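NADPH consumption tracked by fluorescence at 340/450 nm between t=0 and t=15 min, room temperature. Final mix: 10 nM GPX1, 100 nM glutathione reductase, 1 mM GSH, 0.5 mM NADPH, 0.5 mM cumene hydroperoxide, 0.01% BSA; 30 min compound–enzyme preincubation.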

Assay [3] concerns the target Phospholipid hydroperoxide glutathione peroxidase GPX4 (Homo sapiens) (UniProt P36969). In words: Primary qHTS Assay for Inhibitors of Recombinant Selenoprotein Glutathione Peroxidase 4 (GPX4) (AID 1845192). Also: nearly all actives have a fitted effect of over 65% in size. As to activity change, negative = inhibition: series mostly up to about 50 µM; % is scaled to controls: 0 for no effect and ±100 for the full control effect. A digest of the protocol:
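NADPH consumption followed by fluorescence at 340/450 nm, t=0 and after 15 min at room temperature. Reaction started with cumene hydroperoxide (0.5 mM final) after 30 min compound–GPX4 preincubation; final 200 nM GPX4, 100 nM GR, 1 mM GSH, 0.5 mM NADPH.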

The target in assay [4] is Luciferin 4-monooxygenase (Photinus pyralis) (UniProt P08659). As to the kind of experiment: Primary firefly luciferase (FLuc) qHTS assay for identification of artifact compounds. (AID 1845220). Also: nearly all actives have a fitted effect of over 60% in size. Also: potency is read from the fitted curve at half-maximal effect.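 As to activity change, negative = inhibition: series mostly up to about 54 µM; plate controls were DMSO vehicle for no effect and no enzyme for full effect.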 The procedure, abridged:
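Compounds sat 15 min at room temperature with 10 uM luciferin and 10 uM ATP (pH 7.6 Tris acetate). Firefly luciferase (10 nM final) was then added, and luminescence was read 5 min later. Data normalized to no-enzyme and DMSO controls were Hill-fitted.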

Assay [5] is described as follows: Primary fluorescence-based thiol-reactive (MSTI) qHTS assay for identification of artifact compounds. (AID 1845221). Also: nearly all actives have a fitted effect of over 65% in size. Also: potency is read from the fitted curve at half-maximal effect.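 As to activity change, negative = thiol reactive: series mostly up to about 54 µM; thiol-reactive compounds lower the probe fluorescence signal.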 The procedure, abridged:
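Probe: MSTI 4 uM, PBS pH 7.4, 2% DMSO. Incubation 1 h, RT, light-protected. Readout fluorescence 525/598 nm.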

Assay [6] relates to Nanoluciferase (engineered Oplophorus gracilirostris luciferase). As to the kind of experiment: Primary Nanoluciferase (NLuc) qHTS assay for identification of artifact compounds. (AID 1845222).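 Also: series mostly up to about 54 µM; 0% = DMSO and -100% = no enzyme.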 The procedure, abridged: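 Luminescence from secreted NLuc (filtered, 1:55-diluted S16 cell medium) read 5 min after Nano-Glo substrate; compounds preincubated 15 min, RT. Hill fits of inhibition normalized to DMSO and no-enzyme.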

Experimental findings from PubChem BioAssay (NCATS) are described below.

Unmarked numbers belong to inactive results. Results filed as inconclusive are left out. The source made the active and inactive calls. Calls follow the shape of the dose curve; as a rule, active = well fitted curve in the direction sought with a large enough effect; inconclusive = small, poorly fitted or top-dose-only effect, or another doubt; inactive = no such curve, though single readings can be large; an effect the other way counts as inactive or inconclusive.

Phospholipid hydroperoxide glutathione peroxidase GPX4 (Homo sapiens), sequence (P36969 whole entry, looked up): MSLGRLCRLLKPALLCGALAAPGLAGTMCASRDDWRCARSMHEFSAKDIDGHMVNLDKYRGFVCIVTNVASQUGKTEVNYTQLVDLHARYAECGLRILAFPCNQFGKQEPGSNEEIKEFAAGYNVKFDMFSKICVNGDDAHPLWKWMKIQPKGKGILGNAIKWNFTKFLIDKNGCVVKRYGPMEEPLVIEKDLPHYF
Glutathione peroxidase 1 (Homo sapiens), sequence (P07203 whole entry, looked up): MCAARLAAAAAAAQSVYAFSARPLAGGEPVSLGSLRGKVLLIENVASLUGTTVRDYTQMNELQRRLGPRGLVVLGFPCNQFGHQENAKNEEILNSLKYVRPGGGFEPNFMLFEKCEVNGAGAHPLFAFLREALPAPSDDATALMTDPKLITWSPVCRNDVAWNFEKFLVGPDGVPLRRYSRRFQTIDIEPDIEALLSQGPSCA

Turning to `CC1(C)CC[C@@]2(C(=O)O[C@@H]3O[C@H](CO)[C@@H](O)[C@H](O)[C@H]3O)C(C1)C1=CCC3[C@@]4(C)CC[C@@H](O[C@@H]5O[C@H](C(=O)O)[C@@H](O[C@@H]6OC[C@@H](O)[C@H](O)[C@H]6O)[C@H](O[C@@H]6OC[C@](O)(CO)[C@H]6O)[C@H]5O)C(C)(C)C4CC[C@@]3(C)[C@]1(C)C[C@H]2O` (stereo not given in full), the activity change, negative = cell killing in assay [1] is -88.4% [at 9.23 µM]. Also, the Potency entry in assay [2] and in assay [3] was “inactive” throughout. Besides, the outcome in assay [4] was “inactive [at 11.6 µM]”. Further, the activity change, negative = thiol reactive in assay [5] is 54.8% [at 11.5 µM]. In addition, in assay [6], the activity, negative = inhibition was 1.29% [at 11.6 µM].

For the molecule `COC(=O)C[C@H]1[C@]2(C)C3=C(C)[C@H](c4ccoc4)C[C@H]3O[C@@H]2[C@H](OC(C)=O)C2[C@](C)(C(=O)OC)C=CC(=O)[C@@]21C` (stereo not given in full), the Potency result in assay [1], in assay [2], in assay [3], in assay [4] and in assay [6] was “inactive” throughout. Besides, in assay [5], the Potency was 13 µM (active).

For the molecule `CC(=O)OC[C@H]1O[C@H](O[C@]2(CO)O[C@H](CO)[C@@H](OC(=O)/C=C/c3ccccc3)[C@@H]2O)[C@H](O)[C@@H](O)[C@@H]1O`, the Potency entry in assay [1], in assay [2], in assay [3], in assay [4] and in assay [6] was “inactive” in each case. Besides, the Potency in assay [5] is 4.62 µM (active).

For the molecule `CC(=O)OC1C[C@@]2(C)[C@@H](CC[C@@H](C)[C@]23Cc2c(O)cc4c(c2O3)CNC4=O)C(C)(C)[C@@H]1O` (stereo not given in full), the Potency result in assay [1], in assay [2], in assay [3], in assay [4], in assay [5] and in assay [6] was “inactive” each time.

As to `O=C(O)CC1CCC(c2ccc(-c3ccc4nc(C(=O)NCc5ccc(OC(F)(F)F)cc5)cn4c3)cc2)CC1` (stereo not given), the Potency result in assay [1], in assay [2], in assay [3], in assay [4], in assay [5] and in assay [6] was “inactive” throughout.

With `CCC(O)C(C)C1CCC(C(C)C(=O)O)O1` (stereo not given), the Potency entry in assay [1], in assay [2], in assay [3], in assay [4] and in assay [6] was “inactive” throughout. Besides, the Potency in assay [5] is 10.6 µM (active).

In the case of `C[C@@H]1CC[C@]2(C(=O)O[C@@H]3O[C@H](CO)[C@@H](O)[C@H](O)[C@H]3O)CC[C@]3(C)C(=CCC4[C@@]5(C)C[C@@H](O)[C@H](O)[C@@](C)(C(=O)O[C@H]6[C@H](O)C[C@@]7(C)C(CC[C@]8(C)C7CC=C7[C@H]9[C@](C(=O)O[C@@H]%10O[C@H](CO)[C@@H](O)[C@H](O)[C@H]%10O)(CC[C@@H](C)[C@@]9(C)O)CC[C@]78C)[C@@]6(CO)C(=O)O)C5CC[C@]43C)[C@@H]2[C@]1(C)O` (stereo not given in full), the activity change, negative = cell killing in assay [1] is 0.118% [at 9.23 µM]. Also, in assay [2], the outcome is “inactive [at 9.52 µM]”. Besides, the activity change, negative = inhibition in assay [3] was -0.473% [at 9.73 µM]; in assay [4], 0.17% [at 11.6 µM]. The activity change, negative = thiol reactive in assay [5] was -3.19% [at 11.5 µM]. Besides, the activity, negative = inhibition in assay [6] is -2.05% [at 11.6 µM].

Turning to `CC1=C(C)C(=O)OC(C(C)C2CCC3C4CC=C5CC(OC6OC(COC7OC(CO)C(O)C(O)C7O)C(O)C(O)C6O)CC(O)C5(C)C4CCC23C)C1` (stereo not given), the Potency result in assay [1], in assay [2], in assay [3], in assay [4], in assay [5] and in assay [6] was “inactive” each time.

`CC(=O)NCC(=O)N1C2CCC1c1cc(Nc3ncc(C(F)(F)F)c(NC4CCC4)n3)ccc12` (stereo not given): the Potency in assay [1] is 0.0205 µM (active). Besides, the Potency entry in assay [2], in assay [3], in assay [4], in assay [5] and in assay [6] was “inactive” each time.

With `CC1(C)CC[C@]2(C(=O)OC3OC(CO)C(O)C(O)C3O)CC[C@]3(C)C(=CCC4[C@@]5(C)CC[C@H](OC6OC(C(=O)O)C(O)C(OC7OC(CO)C(O)C(O)C7O)C6O)C(C)(C)C5CC[C@]43C)C2C1` (stereo not given in full), the activity change, negative = cell killing in assay [1] is -7.21% [at 9.23 µM]. Further, the Potency result in assay [2] and in assay [3] was “inactive” each time. Besides, the activity change, negative = inhibition in assay [4] is 2.81% [at 11.6 µM]. The activity change, negative = thiol reactive in assay [5] was 338% [at 11.5 µM]. For the same molecule, the activity, negative = inhibition in assay [6] is 2.64% [at 11.6 µM].

For `CO[C@H]1/C=C/C=C/C=C/C[C@H](OC(=O)[C@@H](C)NC(=O)C2CCCCC2)[C@H](C)[C@@H](O)/C(C)=C/CCc2cc(O)cc(c2)NC(=O)C1`, the Potency in assay [1] is 0.242 µM (active); in assay [5], 5.61 µM (active). The Potency entry in assay [2], in assay [3], in assay [4] and in assay [6] was “inactive” in each case.

On to `C[C@@H](O)[C@H](NC(=O)c1ccc(C#Cc2ccc(CN3CCOCC3)cc2)cc1)C(=O)NO`, for which the Potency result in assay [1], in assay [2], in assay [3], in assay [4], in assay [5] and in assay [6] was “inactive” throughout.

As to `CC1CCC23COC(=O)C2=CC(O)CC3C1(C)CCC1=CC(O)OC1=O` (stereo not given), the Potency entry in assay [1], in assay [2], in assay [3], in assay [4] and in assay [6] was “inactive” each time. Moreover, the Potency in assay [5] was 3.29 µM (active).

As to `Cc1cc(OCc2nc(-c3ccccc3Cl)cs2)ccc1OCC(=O)O`, the Potency entry in assay [1], in assay [2], in assay [3], in assay [5] and in assay [6] was “inactive” throughout. Moreover, in assay [4], the Potency is 9.53 µM (active).

Take `CC1OC2OC(=O)C3(C)CC4=C(CO)C5=C(CC(=O)C4(C)C(C1=O)C23)C(C)(C)OC(=O)C5` (stereo not given): the Potency entry in assay [1], in assay [2], in assay [3], in assay [4], in assay [5] and in assay [6] was “inactive” each time.
